Screening results (PubChem)
Only some compounds are listed: those with a hit (about 8.8% of all), similar ones and a draw of the others.
HTT cytoprotect – qHTS Multiplex Assay to Identify Dual Action Probes in a Cell Model of Huntington: Cytoprotection (ATP). PC12 HTT-Q103 induced, cytoprotection, ATP luminescence, 40 h. Potency, µM (top dose mostly 56.4 µM), for the others: cytoprotection (ATP increase), usual class: activators. 230,000 tested, 0.14% active. AID 1471, 2008; further: % of control where 0% means no effect; nearly all actives have a fitted effect of over 45% in size
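PC12 cells with ecdysone-inducible HTT exon 1 Q103-GFP, induced with 100 nM tebufenozide and co-treated with library compounds in a dose series (1536-well, 1500 cells/well). Cytoprotection read as ATP content by ATPlite luminescence.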
ALDH1A1 block – qHTS Assay for Inhibitors of Aldehyde Dehydrogenase 1 (ALDH1A1) | Aldehyde dehydrogenase 1A1 (Homo sapiens), P00352 | Purified ALDH1A1, NADH fluorescence, propionaldehyde substrate | Potency, µM (titrated, usually from 75.3 µM), for the others: top-dose activity, negative = inhibition, hits mostly inhibitors | 220,000 tested, 7.3% active | AID 1030, 2008; active means well fitted inhibition curve with a large enough effect, not every such curve was filed as active; inconclusive means small, poorly fitted or top-dose-only effect, or another doubt; inactive means no such curve, though single readings can be large or run the other way;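 further: plate controls were no enzyme wells and a reference inhibitor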
Target sequence (P00352 whole entry, looked up): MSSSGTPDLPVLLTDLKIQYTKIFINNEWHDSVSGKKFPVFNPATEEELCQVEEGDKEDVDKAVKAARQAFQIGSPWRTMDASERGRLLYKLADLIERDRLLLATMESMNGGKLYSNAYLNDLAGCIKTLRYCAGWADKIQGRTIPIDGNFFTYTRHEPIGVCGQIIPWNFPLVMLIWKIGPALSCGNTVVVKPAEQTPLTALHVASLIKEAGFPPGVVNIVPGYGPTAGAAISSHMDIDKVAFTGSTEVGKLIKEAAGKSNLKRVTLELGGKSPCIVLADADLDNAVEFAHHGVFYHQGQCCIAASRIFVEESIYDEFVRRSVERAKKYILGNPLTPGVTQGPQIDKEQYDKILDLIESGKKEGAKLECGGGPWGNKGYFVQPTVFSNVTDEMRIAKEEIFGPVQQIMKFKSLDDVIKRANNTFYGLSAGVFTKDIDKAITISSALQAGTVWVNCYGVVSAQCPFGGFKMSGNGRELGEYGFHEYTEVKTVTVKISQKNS
HTT aggregate – qHTS Multiplex Assay to Identify Dual Action Probes in a Cell Model of Huntington: Aggregate Formation (GFP). PC12 HttQ103-GFP aggregates, Acumen cytometry, 40 h. Potency, µM (highest dose often 46.1 µM), for inactives: at the highest dose activity change, negative = inhibition, usual class: inhibitors. 220,000 tested, 1.1% active; further: on the % scale 0 is the no-effect control and ±100 the full control effect; nearly all actives have a fitted effect of over 60% in size
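Aggregates are detected as GFP objects 1–25 µm with signal 6 STDEV over background in lysates of induced PC12 cells. These carry Huntingtin exon 1 with 103 glutamines fused to GFP under an ecdysone promoter; compounds titrated.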
LMNA splice mod – qHTS Assay for Modulators of Lamin A Splicing. HeLa LMNA splicing GFP/RFP minigene ratio, 48 h. Potency, µM (top dose mostly 46.1 µM), for inactives: at the highest dose ratio change, negative = inhibition, actives largely listed as inhibitors. 200,000 tested, 0.01% active. AID 1487, 2009; active means well fitted inhibition curve with a large enough effect in the signal ratio, with a control signal flat, not every such curve was filed as active; inconclusive means small, poorly fitted or top-dose-only effect, or effect the other way, or a change in a side signal; the % refers to the signal ratio; further: on the % scale 0 is the no-effect control and ±100 the full control effect
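Read-out is the ratio of GFP to DsRed2 object intensity, acquired by 488 nm laser-scanning cytometry on HeLa lamin A-EGFP minigene reporter cells. Compound incubation 48 hrs at 37 °C in Opti-MEM with 2% FBS; DMSO 0.5% final.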
HPGD block – qHTS Assay for Inhibitors of HPGD (15-Hydroxyprostaglandin Dehydrogenase) | 15-hydroxyprostaglandin dehydrogenase [NAD(+)] (Homo sapiens), P15428 | purified HPGD, NADH fluorescence kinetic, PGE2 substrate | Potency, µM, for inactives: at the highest dose activity change, negative = inhibition, hits mostly inhibitors | 150,000 tested, 4.3% active; active means well fitted inhibition curve with a large enough effect, not every such curve was filed as active; inconclusive means small, poorly fitted or top-dose-only effect, or another doubt; inactive means no such curve, though single readings can be large or run the other way; further: on the % scale 0 is the no-effect control and ±100 the full control effect
Target sequence (P15428 whole entry, looked up): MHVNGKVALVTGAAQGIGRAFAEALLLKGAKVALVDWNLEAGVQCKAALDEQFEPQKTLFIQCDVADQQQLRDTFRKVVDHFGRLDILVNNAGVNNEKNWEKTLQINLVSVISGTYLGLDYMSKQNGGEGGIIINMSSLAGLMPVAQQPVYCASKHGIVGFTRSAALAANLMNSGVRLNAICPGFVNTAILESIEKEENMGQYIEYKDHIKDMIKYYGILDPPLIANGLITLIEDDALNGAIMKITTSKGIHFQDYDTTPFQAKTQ
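20 nM HPGD preincubated 15 min at room temperature with compound in 50 mM Tris-HCl pH 8, 0.01% Tween 20. Started with 1 mM NAD+ and 30 uM prostaglandin E2; NADH fluorescence (360/450 nm) read 5 times over 30-s intervals, last minus first.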
Numbers without * were called inactive; ? = inconclusive; nt = not tested or not shown; [ ] = dose if it differs, or a comment. Unless noted, the call rests on the fitted dose curve; in most records, active means well fitted curve in the direction sought with a large enough effect; inconclusive means small, poorly fitted or top-dose-only effect, or another doubt; inactive means no such curve, though single readings can be large; an effect the other way counts as inactive or inconclusive. Potency means the concentration at half of the fitted maximal effect.

SMILES | HTT cytoprotect | ALDH1A1 block | HTT aggregate | LMNA splice mod | HPGD block
Cc1ccc(Nc2nc3nonc3[nH]c2=O)cc1Cl | -122% | ? | 22µM* | -2%[9.22 µM] | nt
O=C(CSc1ccccn1)N1CCc2ccccc21 | -125% | ? | 30% | ? | nt
CC(=O)N1CCOc2cc(S(=O)(=O)N(C)Cc3ccccc3)c(Cl)cc21 | nt | nt | nt | 7%[46 µM] | nt
O=[N+]([O-])c1ccc(Sc2nnnn2-c2ccccc2)nc1 | -159% | 22µM* | ? | nt | nt
CCC(C)(C)c1nnc(NC(=O)c2ccc([N+](=O)[O-])cc2)s1 | -16% | 11% | -4% | 7% | -1%
c1ccc2c[n+](CCCC[n+]3ccc4ccccc4c3)ccc2c1 | 16%[10 µM] | -3%[13.5 µM] | nt | nt | -4%
O=c1c(Cl)c(Cl)cnn1Cc1nnc(-c2ccc(Cl)cc2)o1 | -188% | 8.9µM* | ? | ? | nt
C(=C\c1ccccc1)/CN1CCN(Cc2nc(Cc3ccccc3)no2)CC1 | -3%[10 µM] | 13µM* | 1%[9.22 µM] | ? | nt
CCn1c(SCC(=O)N2CCCCC2)nc(O)cc1=O | 29% | 1% | 10% | 13% | 0.28µM*
Cc1c(C(=O)N2CCN(CCc3ccccc3)CC2)oc2ccccc12 | -75%[10 µM] | 14µM* | -3% | -1% | -4%
COc1ccccc1-n1c(SCC(=O)NC2CCCC2)nc2cccnc21 | -8%[10 µM] | -3% | 16% | -1% | 14µM*
CC(=O)c1c(C)[nH]c(C2=NNC(=NCc3ccccc3)SC2)c1C | -18% | 28µM* | -2% | 12%[46 µM] | nt
O=C(NCC(c1ccc2c(c1)OCO2)N1CCN(c2ccccc2)CC1)C(=O)Nc1cccc(F)c1 (stereo unspecified) | nt | nt | nt | 5%[46 µM] | nt
NC1=NC(=O)CC(C(=O)Nc2cccc3ccccc23)S1 (stereo unspecified) | -19% | -13% | 7% | 7%[9.22 µM] | nt
O=C(Nc1nccs1)c1ccc(-c2ccc(F)cc2)o1 | -162% | 22µM* | -13% | nt | nt
NC1=C(O)C(=O)C(c2ccccc2)O1 (stereo unspecified) | 13%[10 µM] | nt | -1%[9.22 µM] | nt | nt
CN1C(=O)OC2(C)CCc3ccccc3C12C (stereo unspecified) | 8% | 32µM* | 1% | -1% | nt
CCOCCO | 7% | ? | nt | nt | -2%
CCOC(=O)c1sc(NC(=O)CC)nc1C | -6% | 3% | 1% | 0%[9.22 µM] | nt
COC(=O)c1ccccc1NC(=O)Cn1c(=O)n(-c2cccc(OC)c2)c(=O)c2c(C)c(C(=O)N(C)C)sc21 | nt | nt | nt | -1%[46 µM] | nt
CC1CCN(C(c2ccc(N(C)C)cc2)c2nnnn2Cc2ccccc2)CC1 (stereo unspecified) | -12% | 8.9µM* | -1% | 10% | -12%
COc1cccc(NC(=O)Cn2nc(C)c3c(C)n(-c4ccccc4)nc3c2=O)c1 | nt | nt | nt | 12%[46 µM] | nt
COC(=O)c1c(-c2cccs2)csc1NC(=O)c1ccc(Cl)cc1 | nt | nt | nt | 13%[46 µM] | nt
O=C(NCc1ccco1)NC1CCCCC1 | 33%[1.9 µM] | 3% | -11% | -4% | -10%
CCNC(=S)N=Nc1c(O)[nH]c2ccc([N+](=O)[O-])cc12 | -49% | 1% | -3% | 8%[46 µM] | nt
SMILES | HTT cytoprotect | ALDH1A1 block | HTT aggregate | LMNA splice mod | HPGD block
COc1ccc(N2CCN(C(=O)c3cccn4c(=O)c5ccc(Cl)cc5nc34)CC2)cc1 | nt | nt | nt | 8%[46 µM] | nt
N#C/C(=N\Nc1ccc(S(=O)(=O)N2CCc3ccccc32)cc1)C(N)=S | nt | 6.3µM* | ? | ? | nt
COc1cc(NC(=O)C2=C(N3CCOCC3)/C(=C\c3ccc(N(C)C)cc3)CCC2)cc(OC)c1OC | nt | 18µM* | 29% | ? | -8%
O=C(N/N=C/c1ccc(-c2ccc(Cl)c(C(=O)O)c2)o1)c1cc2c(ccc3ccccc32)o1 | -1%[10 µM] | nt | -10%[9.22 µM] | nt | nt
CCN(CC)CCCNC(=O)C1CCN(C(=O)c2cc3sccc3n2Cc2ccc(F)cc2)CC1 | 1%[10 µM] | ? | 13% | 5% | 2%
CCOC(=O)c1nn(-c2ccccc2)c(=O)c2c(N)scc12 | -10%[10 µM] | ? | 3% | -4% | -20%
CCc1ccc(C(=O)CSc2n[nH]c(-c3ccncc3)n2)cc1 | -35% | ? | ? | ? | 11µM*
CC(=O)Nc1ccccc1-c1nc2ccccc2nc1OCC(=O)c1ccc(Cl)cc1 | -3%[10 µM] | 17% | -5% | -8% | -8%
Cc1c(CC(C)(C)C(=O)O)n(Cc2ccc(Cl)cc2)c2ccc(F)cc12 | -2% | -3% | nt | nt | ?
O=C(CSCc1ccco1)NC1CCCC1 | 7%[10 µM] | ? | 6% | 3% | 28µM*
CO[C@]12CC(COC(=O)c3cncc(Br)c3)CN(C)[C@@H]1Cc1cn(C)c3cccc2c13 (stereo partly specified) | 3% | 2% | nt | nt | -2%
CCOC(=O)c1c(NC(=S)NC)sc2c1CC(C)(C)SC2 | 11%[10 µM] | 25µM* | 6% | ? | ?
O=C(CCNC(=O)c1ccccc1Cl)Nc1ccc2c(c1)OCO2 | -13% | -6% | -15% | -3% | -14%
CC1CC2(C)Oc3ccccc3C3OCC1(COC(=O)Nc1ccccc1)C(C)C32 (stereo unspecified) | -13%[1.9 µM] | -2% | nt | nt | -4%
O=C(Nc1cccnc1)c1ccccc1O | -23% | ? | -11% | -6% | ?
COc1ccc(NC(=S)N(Cc2ccc(Cl)cc2)Cc2ccc(C(=O)O)cc2)cc1Cl | 17% | 20µM* | -9% | ? | nt
O=C1C(NS(=O)(=O)c2ccc(Cl)cc2)=C(N2CCCCC2)C(=O)c2ccccc21 | 19%[10 µM] | 8.9µM* | ? | -14% | -17%
COc1cc(/C=C2\SC(c3ccccc3)=NC2=O)cc(Cl)c1O | 25% | 5µM* | 1%[9.22 µM] | nt | nt
CCOC(=O)c1ccccc1NC(=O)CSc1ncc(C(=O)OCC)c(N)n1 | -3%[10 µM] | 20µM* | -1% | 2% | -7%
Nc1ccc(C(=O)n2c3ccccc3c3ccccc32)cc1 | -75%[10 µM] | 11µM* | ? | ? | 32µM*
O=C(NCCN1CCc2ccccc2C1)C1CCN(S(=O)(=O)N2CCCCC2)CC1 | 5% | 18µM* | 19% | 10% | -8%
COCCOC(=O)C1=C(C)NC(SCC(=O)NC(C)(C)C)=C(C#N)C1c1ccco1 (stereo unspecified) | -25% | 6% | -4% | -2% | 16µM*
Cc1ccc(-c2cn3nc(N4CCCC(C(=O)NCc5ccccc5F)C4)sc3n2)cc1 (stereo unspecified) | nt | nt | nt | 28%[46 µM] | nt
CN(C)c1nc(N2CCN(c3ccccc3)CC2)c(C#N)c(=O)o1 | -11%[10 µM] | ? | 6% | -11% | 16µM*
O=C(Cc1ccc(F)cc1)NCc1nc2cccnc2n1Cc1ccc(F)cc1 | nt | nt | nt | 8%[46 µM] | nt
COc1ccccc1N1C[C@@H]2C[C@@H](c3ccco3)N3CCC[C@@]23C1=O | -178% | ? | 7.1µM* | nt | nt
